{
  "source": "PubChem BioAssay (NCI)",
  "note": "This is part of a sample that, as a whole, favours compounds with a hit. Of some 83,000 tested, about 20% had one in any assay.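 Percent growth is the endpoint: 0 to 100 indicates growth inhibition (40 means 60% inhibition), 0 means no net growth, and negative values indicate cell death.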 Calls of active or inactive are those of the source.",
  "data": [
    {"tested_on": "HCT-116 colon", "assay": "NCI-60 one-dose screen, 48 h (100 = growth as untreated, 0 = no growth, -100 = all killed)", "conditions": "10 µM unless noted", "experimental": "Growth inhibition of the HCT-116 human tumor cell line is measured as a screen for anti-cancer activity. Cells are grown in 96 well plates and exposed to the test compound for 48 hours. Compounds are tested at a single concentration, which is 10^-5 M for most compounds. The reported endpoint is percent growth (GI% or GIPRCNT), where numbers from 0 - 100% represent growth inhibition, and numbers from -100% - 0 represent cell death. For example, a value of 40 represents 60% growth inhibition. A value of 0 means no net growth occurred over the course of the experiment. A value of -40 indicates 40% of cells at the beginning of the experiment died by the end of the experiment. A value of -100 means all cells are dead at the end of the experiment.\nNCI-60 Human Tumor Cell Lines Screen was performed using the standard one-dose NCI protocol, which is described in more detail at https://dtp.cancer.gov/discovery_development/nci-60/default.htm.\nCompounds with GIPRCNT values below 10 were considered active. Activity score was based on GIPRCNT using the following formula: […]\nScore is 0 for GIPRCNT values of 100 or above, 50 for GIPRCNT values of 0, and 100 for GIPRCNT values of -100.", "values": [
      {"smiles": "O=C1c2cc([N+](=O)[O-])ccc2-c2cc(Cl)c(NC(=O)C(F)(F)F)cc21", "growth": "104% (inactive)"},
      {"smiles": "CCOC(=O)CSSCC(=O)OCC", "growth": "108% (inactive)"},
      {"smiles": "CCOC(=O)c1c2c(cn1Cc1ccccc1)-c1oncc1CC2", "growth": "90.5% (inactive)"},
      {"smiles": "COc1cc(N)c2nccc(C)c2c1OC", "growth": "102% (inactive)"},
      {"smiles": "CCN(CC)c1ccc2nc3ccc(N=Nc4ccc(O)cc4)cc3[n+](-c3ccccc3)c2c1", "growth": "8.46% (active)"},
      {"smiles": "O=C(CN1C(=O)NC(c2ccccc2)(c2ccccc2)C1=O)c1ccc(N2CCCC2)cc1", "growth": "66% (inactive)"},
      {"smiles": "O=C1Nc2c(c(=O)n(-c3ccccc3)c3ccccc23)C(c2ccc(Cl)cc2)N1", "note": "(stereo not given)", "growth": "56.2% (inactive)"},
      {"smiles": "CCCCCCNC(=O)Oc1ccc(/C(=C(/C)Cc2ccc(OC)cc2)c2ccc(OCCN(C)C)cc2)cc1", "growth": "26.7% (inactive)"},
      {"smiles": "Clc1ccc(I)c2ccccc12", "growth": "97.4% (inactive)"},
      {"smiles": "CCCCCCCCC/C(=N\\NC(=O)c1ccncc1)c1ccc(O)c(O)c1O", "growth": "26.7% (inactive)"},
      {"smiles": "COc1cc(-c2c3c(cn2CCN2CCCCC2)-c2oncc2CC3)cc(OC)c1OC", "growth": "89.5% (inactive)"},
      {"smiles": "O=C(Cc1ccccc1[N+](=O)[O-])c1ccc2c(c1)OCO2", "growth": "103% (inactive)"},
      {"smiles": "Nc1nc2c(c3cnccc13)C(c1cccc(Br)c1)Cc1cnccc1-2", "note": "(stereo not given)", "growth": "3.93% (active)"},
      {"smiles": "Cc1ccc(C(=O)Nc2ccc(CN3CCN(C)CC3)c(C(F)(F)F)c2)cc1C#Cc1cnc(N)c2ccc(F)cc12", "growth": "-96.5% (active)"},
      {"smiles": "Cc1nc2c(nnn2-c2ccccc2)c2nc(-c3ccccc3)oc(=O)c12", "growth": "101% (inactive)"},
      {"smiles": "CCCCCCCCCCCCCCCCNC(=S)N/N=C/c1ccc(OC)cc1", "growth": "89.6% (inactive)"},
      {"smiles": "C=C(C)C(C(=O)OCC)(C(=O)OCC)C(C)C", "growth": "109% (inactive)"},
      {"smiles": "CCCCCCC(C(=O)OCC)(C(=O)OCC)C1CCCCCC1", "growth": "99% (inactive)"},
      {"smiles": "O=C(NCCNCCO)c1cc([N+](=O)[O-])cc([N+](=O)[O-])c1O", "growth": "103% (inactive)"},
      {"smiles": "CCOC(=O)NC1=NCC(C)(C)S1", "growth": "105% (inactive)"},
      {"smiles": "O=S(=O)(Cc1cccc2c(CS(=O)(=O)c3ccc(Cl)cc3)cccc12)c1ccc(Cl)cc1", "growth": "95.5% (inactive)"},
      {"smiles": "Oc1ccc(CN(Cc2ccc(C(F)(F)F)cc2)Cc2ccc(O)c3ncccc23)c2cccnc12", "growth": "18% (inactive)"},
      {"smiles": "CC(O)CCC(C)[N+](=O)[O-]", "note": "(stereo not given)", "growth": "109% (inactive)"},
      {"smiles": "CCC(C)(C)c1ccc(OCCCCCCN2CCN(c3ccc(C)c(Cl)c3)CC2)cc1", "growth": "62.3% (inactive)"},
      {"smiles": "CCCCN(CCCC)CCCNc1c2c(nc3ccc(Cl)cc13)CCCC2", "growth": "57.6% (inactive)"},
      {"smiles": "C=CC1CN2CCC1CC2C(O)c1ccnc2ccc(OC)cc12", "note": "(stereo not given)", "growth": "49.8% (inactive)"},
      {"smiles": "COC(c1ccccc1)C(Br)C(=O)c1ccccc1", "note": "(stereo not given)", "growth": "87.7% (inactive)"},
      {"smiles": "CCOc1ccccc1/C=N\\N=C(N/N=C/c1ccccc1OCC)N/N=C/c1ccccc1OCC", "growth": "13.1% (inactive)"},
      {"smiles": "CCN(CCO)CCNc1ccc(C)c2sc3cc(OC)ccc3c(=O)c12", "growth": "20.5% (inactive)"},
      {"smiles": "Cc1c(O)c(N=Nc2ccc(C(=O)O)c(O)c2)c2ccccc2c1O", "growth": "98.1% (inactive)"},
      {"smiles": "CCCCCCCCCC[N+](C)(C)N", "growth": "95.5% (inactive)"},
      {"smiles": "NNC(=O)CNc1ccc2ccccc2c1", "growth": "107% (inactive)"},
      {"smiles": "COc1cc(NC(C)CCCN)c2nccc(C)c2c1OC", "note": "(stereo not given)", "growth": "93.1% (inactive)"},
      {"smiles": "C/C=C(/C)C(=O)OC1C=C(CO)C(=O)C(OC(=O)C2(C)OC2C)C1C(C)C", "note": "(stereo not given)", "growth": "-58.9% (active)"},
      {"smiles": "CCC(C)C1NC(=O)C(CC(C)C)NC(=O)C(C)NC(=O)C(C(C)C)NC(=O)C(CCCCN)NC(=O)C(CC(C)C)NC(=O)C(C(C)C)NC(=O)[C@H](C)NC(=O)C(C(C)CC)NC(=O)C(CCCN=C(N)N)NC(=O)C(CCCCN)NC(=O)C(CCCN=C(N)N)NC(=O)C(CCCCN)NC(=O)C([C@H](C)CC)NC(=O)C(CCCCN)NC1=O", "note": "(stereo not given in full)", "growth": "3.67% (active)"},
      {"smiles": "O=C(O)c1occ(Cl)c1Cl", "growth": "116% (inactive)"},
      {"smiles": "O=C(Oc1ccccc1)c1ccccc1Cl", "growth": "102% (inactive)"},
      {"smiles": "CCCCCCNC(=O)Oc1ccc(/C(=C(/C)Cc2ccc(OC)cc2)c2ccc(OCCN3CCCCC3)cc2)cc1", "growth": "63.7% (inactive)"},
      {"smiles": "COc1ccccc1C(=O)Nc1cccc(-c2cc(=O)c3c(OC)c(OC)c(OC)cc3o2)c1", "growth": "36.7% (inactive)"},
      {"smiles": "NC(N)=N/N=C/c1cccc(Br)c1", "growth": "92.5% (inactive)"}
    ]}
  ]
}
